TDP1 cell CPT: growth inhibition of DT40 Tdp1-/-;hTDP1 cells with camptothecin (screen for TDP1 inhibitors) | Potency, µM (highest dose often 46.2 µM), inactives show at the highest dose activity change, negative = growth inhibition, actives largely listed as inhibitors | 12% of 420,000 active | chicken DT40 Tdp1-/-;hTDP1 cells + 20 nM CPT, ATP luminescence, 48 h; note: potency is the fitted concentration of half-maximal effect; nearly all actives have a fitted effect of over 55% in size
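Cell growth measured by CellTiter-Glo luminescence after a minimum 48 h, 37 C compound exposure with 20 nM CPT in Tdp1-knockout DT40 cells stably expressing hTDP1, seeded 400/well; qHTS titration format.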
IL1B secr inh: blocks inflammasome-driven IL-1 beta release. THP-1 LPS/ATP IL-1B secretion, AlphaLISA, 16 h; stronger effect = lower value. activity change, % at 57.5 µM. 4.7% of 360,000 active; in the data active = activity change below about -50%; inconclusive = mostly about -30% to -49%
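THP-1 cells pretreated 1 hr with compounds (up to 57.5 uM final), then stimulated with LPS (250 ng/mL final) plus ATP (1.25 mM final); secreted IL-1B measured by AlphaLISA after 16 hr, decreased signal indicating inhibition.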
HT1080NT lethal: kills 2HG-producing HT-1080-NT fibrosarcoma cells. HT-1080-NT fibrosarcoma viability, CellTiter-Glo ATP luminescence, 48 h. Potency, µM (titrated, usually from 46.1 µM), without a hit: at the top dose activity, negative = less viability, most hits filed as cytotoxic. 1.6% of 360,000 active;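 note: NT is the 2HG producing partner of a matched IDH1 knockdown line; potency is the fitted concentration of half-maximal effect; 0% = DMSO-treated cells and -100% = media-only wells without cells; nearly all actives have a fitted effect of over 55% in size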
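Viability by CellTiter-Glo luminescence after 48 h compound exposure at 37C of HT-1080-NT cells (750/well, RPMI, 5% FBS). % activity scaled between DMSO wells and medium-only wells, then curve-fitted and categorized by curve class.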
12-LOX inh: ALOX12 (human) lipoxygenase inhibition; purified 12hLO, xylenol orange hydroperoxide absorbance; Potency, µM (titrated, usually from 108 µM), inactives show at the highest dose activity change, negative = inhibition, hits mostly inhibitors; P18054; 1.1% of 580,000 active; AID 1671190; note: potency is the fitted concentration of half-maximal effect
Target sequence (P18054 whole entry, looked up): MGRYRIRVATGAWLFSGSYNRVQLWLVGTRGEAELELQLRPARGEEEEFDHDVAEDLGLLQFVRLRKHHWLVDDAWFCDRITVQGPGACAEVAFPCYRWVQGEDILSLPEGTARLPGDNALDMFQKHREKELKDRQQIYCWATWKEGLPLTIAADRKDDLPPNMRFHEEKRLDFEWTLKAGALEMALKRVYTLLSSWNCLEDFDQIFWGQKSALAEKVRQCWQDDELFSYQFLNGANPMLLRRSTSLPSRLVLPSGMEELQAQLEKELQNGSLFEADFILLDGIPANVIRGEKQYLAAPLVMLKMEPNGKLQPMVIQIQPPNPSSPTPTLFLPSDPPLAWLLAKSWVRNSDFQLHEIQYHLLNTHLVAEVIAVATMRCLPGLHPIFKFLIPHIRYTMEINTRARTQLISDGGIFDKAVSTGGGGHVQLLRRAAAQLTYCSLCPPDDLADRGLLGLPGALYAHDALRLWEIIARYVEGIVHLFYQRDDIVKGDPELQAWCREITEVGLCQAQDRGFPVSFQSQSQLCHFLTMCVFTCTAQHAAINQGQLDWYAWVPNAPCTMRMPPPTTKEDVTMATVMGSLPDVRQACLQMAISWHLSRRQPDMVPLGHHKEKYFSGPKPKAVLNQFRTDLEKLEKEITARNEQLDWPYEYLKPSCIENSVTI
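Purified human 12hLO at 150 nM in 25 mM Hepes, 0.01% Triton X-100, pH 7.0, preincubated 15 min at room temperature with compound. Reaction started with 40 uM arachidonic acid, 30 min at room temperature. Hydroperoxide measured by Fe-xylenol orange, 573/405 nm absorbance ratio.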
TDP1 cell noCPT: qHTS for Inhibitors of human tyrosyl-DNA phosphodiesterase 1 (TDP1): qHTS in cells in absence of CPT | AID 686978, 2013 | 15% of 420,000 active | Potency, µM (doses to about 46.2 µM), for the others: at the top dose activity change, negative = growth inhibition, usual class: inhibitors | DT40 Tdp1-/- hTDP1 cells, no CPT, ATP luminescence, 48 h; note: potency is the fitted concentration of half-maximal effect; nearly all actives have a fitted effect of over 55% in size
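Growth kinetics read by CellTiter-Glo luminescence after ≥48 hr at 37 °C. Cells: DT40 Tdp1-/- stably carrying human TDP1, 400 per well, compound exposure in the absence of CPT (DMSO vehicle).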
HT1080 IDH1KD tx: kills HT-1080 cells with IDH1 knockdown | AID 686971 | Potency, µM (titrated, usually from 46.1 µM), for the others: at the top dose activity, negative = toxicity, actives largely listed as cytotoxic | 2% of 360,000 active | HT-1080 IDH1 knockdown viability, ATP luminescence, 48 h;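 note: potency is the fitted concentration of half-maximal effect; 0% = DMSO wells and -100% = cell-free medium wells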
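In this qHTS, HT-1080 cells depleted of IDH1 are exposed for 48 h at 37 °C to compound titrations. Toxicity is scored from CellTiter-Glo luminescence, with DMSO as full viability and medium alone as none.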
Starred values were filed as active, the others as inactive; ? = inconclusive; nt = not tested or not shown; [ ] = remark or other dose. Many of the other results were omitted from the sample, so hits are more common in it than they were. Unless noted, calls come from the whole dose curve; as a rule, active = well fitted curve in the direction sought with a large enough effect; inconclusive = small, poorly fitted or top-dose-only effect, or another doubt; inactive = no such curve, though single readings can be large; an effect the other way counts as inactive or inconclusive. Unless noted, % is set by controls: 0 for no effect and ±100 for the full control effect.

SMILES | TDP1 cell CPT | IL1B secr inh | HT1080NT lethal | 12-LOX inh | TDP1 cell noCPT | HT1080 IDH1KD tx
O=c1c(CCc2ccccc2)nc2cnc(N3CCNCC3)nc2n1Cc1ccc(F)cc1 | 1µM* | nt | nt | 0% | ? | nt
Cc1sc2ncnc(SC(F)F)c2c1C | nt | nt | nt | -27% | nt | nt
Cc1cccc(OCc2nnc(SCC(=O)Nc3ccc(C)c(C)c3)o2)c1 | -4% | 2 | 2% | 6%[57.4 µM] | 1% | 12%
COc1ccc(OC)c(NC(=O)c2cccc(N3C(=O)C4C5C=CC(C6CC56)C4C3=O)c2)c1 (stereo unspecified) | 16µM* | -3 | ? | 3% | 12µM* | -5%
COc1ccc(Cl)cc1-c1cc(C(=O)NCc2cccc(C(F)(F)F)c2)[nH]n1 | 7.3µM* | -7 | ? | 2% | ? | ?
CC(NC(=O)c1[nH]c2ccccc2c1Cl)c1cccc(F)c1 (stereo unspecified) | nt | nt | nt | -10% | nt | nt
COCCn1c(C)cc(C(=O)CSc2nc(C)nc3sc4c(c23)CCC4)c1C | 16µM* | 22 | -6% | -24% | 21µM* | -27%
O=C(NCc1ccc(OC(F)(F)F)cc1)c1cccc2c1C(=O)c1ccc(N3CCCC3)cc1S2(=O)=O | -25% | 20 | ? | -7% | 18µM* | -1%
Cc1cc(C)c(NC(=O)CN(C)C(=O)C2CC(=O)N(Cc3ccccc3Cl)C2)c(C)c1 (stereo unspecified) | nt | nt | nt | 6% | nt | nt
COCc1ccc(CN2CCOc3c(cc(-c4cc(C)c5cccc(OC)c5n4)cc3OC)C2)o1 | -5%[9.04 µM] | nt | nt | 12% | 21µM* | nt
COC(=O)c1cc(CSc2nnc(NC3CCCCC3)s2)oc1C | ? | 0 | -4% | ? | ? | 18µM*
O=C(c1ccc2nccn2c1)N1CCN(c2ncccn2)CC1 | nt | nt | nt | 7%[176 µM] | nt | nt
O=C(NC(C1CC1)C1CC1)c1ccccc1Cl | nt | nt | nt | -7% | nt | nt
CCc1cccc2c(C(=O)CN3CCC(C(=O)N4CCCC4)CC3)c[nH]c12 | nt | nt | nt | -2% | nt | nt
O=C(C1CC1)N1CCCC(c2nn(-c3ccccc3)c(=O)[nH]2)C1 (stereo unspecified) | nt | nt | nt | 25%[176 µM] | nt | nt
CCc1nc(SCC(=O)Nc2ccc3c(c2)OCCO3)c2oc3ccccc3c2n1 | ? | 4 | 2% | 32% | 26µM* | 0%
COc1ccc(C(=O)O/N=C(\N)Cc2ccc([N+](=O)[O-])cc2)c(OC)c1 | 1.3µM* | -11 | ? | 0% | 1.8µM* | 18µM*
CC(=O)Nc1ccc(NC(=O)CSC2=C(C#N)C(c3ccccc3F)CC(=O)N2)cc1 (stereo unspecified) | nt | nt | nt | 4% | nt | nt
O=C(NCC1CC1)c1cc(C2CC2)nc2onc(C3CCCN3)c12 (stereo unspecified) | nt | nt | nt | -15%[6.33 µM] | nt | nt
CCOc1ccccc1NC(=O)c1c(NC(=O)Cc2ccc(OC)cc2)sc2c1CCC2 | 8.2µM* | nt | nt | ? | 5.8µM* | nt
Cc1ccc(C)c(Cn2c(SCC(=O)NCc3ccccc3)nc3ccccc32)c1 | ? | nt | nt | -22% | 18µM* | nt
Cc1ccc(-n2c(=O)c3cccnc3n2CC(=O)NCc2ccc(Cl)cc2)cc1 | -5% | nt | nt | -21% | -11% | nt
CN1CCSc2ccc(C(=O)Nc3cccc(F)c3)cc21 | ? | -53* | -20% | 3% | ? | -19%
Clc1ccc(CN2CCCCCC2)cc1 | 0% | -1 | 8% | 0.79µM* | -3% | 26%
COc1ccc(-c2nc3ccccc3o2)cc1NC(=O)CSc1ccc(Cl)cc1 | ? | -14 | 24% | ? | ? | ?
SMILES | TDP1 cell CPT | IL1B secr inh | HT1080NT lethal | 12-LOX inh | TDP1 cell noCPT | HT1080 IDH1KD tx
Cc1cccc(N2CCN(C(=O)c3ccc(S(=O)(=O)N(C)c4ccccc4)cc3)CC2)c1C | 5.8µM* | -18 | ? | -17% | 4.6µM* | 7.3µM*
CCN(c1ccc(NC(=O)COC(=O)/C=C/c2ccco2)cc1)C(C)C | 26µM* | -2 | 0% | 2% | 18µM* | 0%
COc1ccc(N2CCN(C(=O)CCc3nnc4ccc(N5CCC(C)CC5)nn34)CC2)cc1 | 18µM* | -12 | -1% | -10% | 18µM* | -1%
COc1cccc(CN2C(=O)N(c3ccc(C)cc3)C(=O)C2CC(=O)Nc2cc(OC)cc(OC)c2)c1 (stereo unspecified) | 13µM* | nt | nt | -22% | 7.3µM* | nt
CCCS(=O)(=O)c1nc(S(=O)(=O)c2ccc(C)cc2)c(NCc2ccccc2)s1 | -27% | nt | nt | -9% | ? | nt
COc1ccc2[nH]c3c(c2c1)CCNC31CCNCC1 | nt | nt | nt | 16% | nt | nt
CN(Cc1ccccc1)C(=O)C1CCN(c2ncncn2)CC1 | nt | nt | nt | 0% | nt | nt
Cc1cc2cc(CNC(=O)Cc3cccs3)ccc2n1C | 8.2µM* | -3 | 6% | nt | ? | -1%
Cc1nnc(C)c2c(C)n(C(C)c3ccccc3)c(C)c12 (stereo unspecified) | 16µM* | -12 | -5% | -7% | 12µM* | ?
O=C1CC(N2CCC(c3nc4ccccc4[nH]3)CC2)C(=O)N1c1ccccc1F (stereo unspecified) | 26µM* | -4 | 17% | -18% | ? | 0%
O=C(Nc1cccc(C(F)(F)F)c1)c1cc(-c2ccc(Cl)cc2)on1 | ? | nt | nt | -25% | ? | nt
CCOC(=O)C1C(C(=O)OC)=C(c2ccc(OC)cc2)c2ccccc2N1S(=O)(=O)C(F)(F)F (stereo unspecified) | ? | -20 | 3% | ? | 16µM* | -1%
CCc1nc2c(OCCn3cccc3)cccn2c1N(C=O)Cc1ccc(OC)cc1 | 21µM* | -22 | -25% | -13% | ? | -2%
Cc1cccc(NC(=O)N2CC(Oc3ccc(-c4nc(-c5ccccc5)no4)cc3)C2)c1 | nt | nt | nt | 16% | nt | nt
CCN(CC)C(=O)c1cccc(-c2csc(C(C)(O)c3cccc(OC)c3)n2)c1 (stereo unspecified) | 18µM* | -15 | -4% | 4% | 23µM* | ?
CC(O)c1nc2cc([N+](=O)[O-])ccc2n1Cc1ccccc1 (stereo unspecified) | ? | 19 | -3% | -14% | ? | -6%
CCOC(=O)c1c(NC(=O)C2C3C=CC(C3)C2C(=O)O)sc2c1CC(C)CC2 (stereo unspecified) | ? | 15 | -8% | 0% | -26% | -30%
CCC1CSC(Nc2ccccc2C)=N1 (stereo unspecified) | nt | nt | nt | 5% | nt | nt
N#Cc1cccc(CN2CCc3nc(C(=O)Nc4cccc(C(F)(F)F)c4)oc3CC2)c1 | nt | nt | nt | 4% | nt | nt
CCn1cc(C(=O)NC2CCCCC2C)c(=O)c2ccc(C)nc21 (stereo unspecified) | ? | -21 | 8% | 16µM* | 11µM* | 15%
